SMILES strings stand for the structures. A number with no mark means an inactive call. No stated cut-off is given here; in the data, active means IC50 below about 3 µM; inactive means the rest. Some results are limits rather than exact numbers.

A short description of the assay: luminescent readout interference, potency – biochemical, luminescence, artefact control for SENP inhibitor project, dose response (AID 488920). The conditions noted are these: luminescence interference counterscreen, spectral interferers.
As usually defined, the IC50 is the concentration at which inhibition is half-maximal. Regarding `COc1cc2c(cc1OC)-c1c(OC)c(OC)cc3c1C(C2)N(C)CC3` (stereo not drawn), the IC50 is above 5 µM.
As to `CCC(C)NC(=O)c1c(N)n(CCCOC)c2nc3ccccc3nc12` (stereo not drawn), the IC50 is above 5 µM.
On to `CCOC(=O)c1c(NS(=O)(=O)c2ccccc2)n(CCCOC)c2nc3ccccc3nc12`, for which the IC50 was above 5 µM.

For the origin of these results see PubChem BioAssay AID488920 (Sanford-Burnham Center for Chemical Genomics, 2010).
